Data taken from PubChem BioAssay (NCI).
About 83,000 compounds went through this panel and 20% of them were active in at least one assay; those are over-represented in the sample as a whole.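 The test compound was applied at a single concentration to cells in 96-well plates for 48 hours, and percent growth was recorded.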 Unmarked numbers belong to inactive results. Calls of active or inactive are those of the source. How the source made its calls: active means growth percent below 10; inactive means the rest.

Assays:
Assay in all cases: NCI-60 one-dose screen, 48 h (100 = growth as untreated, 0 = no growth, -100 = all killed)
Details in all cases: 10 µM
RPMI-8226 leukemia = system: RPMI-8226 leukemia
OVCAR-8 ovarian = system: OVCAR-8 ovarian
OVCAR-5 ovarian = system: OVCAR-5 ovarian
SK-OV-3 ovarian = system: SK-OV-3 ovarian
IGROV1 ovarian = system: IGROV1 ovarian
HS 578T breast = system: HS 578T breast
NCI/ADR-RES ovarian = system: NCI/ADR-RES ovarian
T-47D breast = system: T-47D breast
OVCAR-4 ovarian = system: OVCAR-4 ovarian
OVCAR-3 ovarian = system: OVCAR-3 ovarian

| Compound | growth (RPMI-8226 leukemia) | growth (OVCAR-8 ovarian) [%] | growth (OVCAR-5 ovarian) | growth (SK-OV-3 ovarian) | growth (IGROV1 ovarian) | growth (HS 578T breast) | growth (NCI/ADR-RES ovarian) | growth (T-47D breast) | growth (OVCAR-4 ovarian) | growth (OVCAR-3 ovarian) |
| --- | --- | --- | --- | --- | --- | --- | --- | --- | --- | --- |
| COc1cc(/C=C2\Oc3cc(OCC(=O)c4ccccc4)ccc3C2=O)cc(OC)c1OC | 107% | 109 | 136% | 120% | 55.1% | 107% | 97.2% | 73.6% | – | – |
| CCCC1(CC(=O)O)OCCc2c1[nH]c1ccccc21 (configuration not stated) | 99.9% | – | 88.6% | 217% | 114% | 101% | 107% | 194% | 74% | 109% |
| O=C1OCC2=C1C(c1cccc(Br)c1)c1cc3c(cc1N2CCO)CCC3 (configuration not stated) | 19% | – | 22.4% | 28.8% | 20.3% | 6.91% (active) | -5.39% (active) | 71.5% | 54.6% | -62.5% (active) |
| COc1ccc(OC)c2c1C(=O)CC2C (configuration not stated) | 106% | 105 | 112% | – | 100% | 98.2% | 108% | 98.8% | – | 101% |
| COc1ccc(-c2ccc(-c3ccc(C(=N)N)cn3)o2)cc1 | 28.3% | – | 76.9% | 78.4% | 75.2% | 94.1% | 88.1% | 69.1% | 61.4% | 97.1% |
| N#Cc1c(C#N)c(SSc2c(C#N)c(C#N)c(N)n2-c2ccccc2)n(-c2ccccc2)c1N | 125% | – | 91.8% | 115% | 94.5% | 99.6% | 101% | 96.5% | 76.8% | 127% |
| COc1cc(-c2nnc(-c3c(-c4ccc(F)cc4)nc4ccccn34)o2)cc(OC)c1OC | 71.9% | – | 95.6% | 76% | 119% | 68.1% | 61.6% | 53.1% | 69.5% | 75.1% |
| CCCCCCCCCCCCCCCCN(C(C)c1ccccc1)S(=O)(=O)c1ccc(OC)c(N)c1 (configuration not stated) | 103% | – | 104% | 112% | 129% | 126% | 98.7% | 113% | 92.1% | 107% |
| O=C(c1cccs1)c1ccccc1Cc1ccccc1 | 100% | – | 124% | 101% | 99.2% | 106% | 103% | 95% | 96.9% | 110% |
| Clc1ccc(Sc2nc(NC3CC3)nc(Sc3ccc(Cl)cc3)n2)cc1 | 62% | – | 92.9% | 72.8% | 64.7% | 96.1% | 78.3% | 65% | 66.3% | 85.8% |
| CC[C@H](C)C(=O)O[C@H]1CCC=C2C=C[C@H](C)C(CCC3C[C@@H](O)CC(=O)O3)[C@H]21 (some centres not stated) | 96.8% | 45.2 | – | 70.9% | 42.5% | 59.4% | 21.5% | 105% | 98.7% | 112% |
| CN(C)CC(O)c1ccc2cc(Br)c3ccccc3c2c1 (configuration not stated) | 56.1% | – | 68.4% | 95.4% | 22.5% | 74.9% | 59.7% | 69.4% | 84.9% | 81% |
| O=C(CCCCC(=O)Nc1ccc2c(c1)/C(=C/c1ccc[nH]1)C(=O)N2)NO | 96.3% | – | 100% | 73.6% | 95.5% | 72.4% | 93.8% | 0.269% (active) | 56.6% | 36.9% |
| COC(=O)[C@@H]1[C@H](O)[C@H](C)[C@H](O)[C@@](C)(O)/C=C\C=C(C)C(=O)Nc2c(C)c(OC(C)=O)c3c(c2O)C(=O)C(C)=C2OCOC(=C23)C(C)=C[C@@](C)(O)[C@H](O)[C@@H](C)[C@H]1OC(C)=O | -13.2% (active) | – | 97.7% | 117% | 88.4% | 110% | 114% | 102% | 117% | 112% |
| COc1ccc(OC)c(/C=C/c2nc(SCc3ccccc3)n(-c3ccc(Cl)cc3)n2)c1 | 42.5% | 83.6 | 102% | 86.2% | 43.9% | -2.4% (active) | 19.1% | 78% | – | – |
| CCOC(=O)C1CCc2c(ccc3ccccc23)N1CCC#N (configuration not stated) | 104% | 107 | 107% | – | 93.5% | 99.9% | 82% | 97.5% | – | 115% |

| Compound | growth (RPMI-8226 leukemia) | growth (OVCAR-8 ovarian) [%] | growth (OVCAR-5 ovarian) | growth (SK-OV-3 ovarian) | growth (IGROV1 ovarian) | growth (HS 578T breast) | growth (NCI/ADR-RES ovarian) | growth (T-47D breast) | growth (OVCAR-4 ovarian) | growth (OVCAR-3 ovarian) |
| --- | --- | --- | --- | --- | --- | --- | --- | --- | --- | --- |
| C=C(Cl)[C@@](Cl)(CBr)CC[C@@H](Br)C(C)(C)Cl | -59.4% (active) | – | -46.3% (active) | 93.5% | 29.6% | -29% (active) | -66.6% (active) | -58.9% (active) | -37% (active) | -96.2% (active) |
| O=[N+]([O-])c1ccc(Oc2cccnc2)c([N+](=O)[O-])c1 | 25.4% | – | 93.6% | 104% | 92.2% | 81.9% | 51.4% | 61.1% | 50.2% | 66.2% |
| Cc1cc(C)c(NC(=O)c2sc3nc4c(cc3c2N)C(=O)CCC4)c(C)c1 | 31.8% | 45.6 | – | 10.4% | 35.4% | 17.7% | -8.04% (active) | 40.6% | – | 13.2% |
| CN(C)CCN1C(=O)c2cccc3cc(N)cc(c23)C1=O | 1.78% (active) | – | 47.2% | 36.9% | -39.9% (active) | 57.6% | 32.3% | 12.4% | – | 56.2% |
| CC(C)C[C@H](NC(=O)[C@H](Cc1cccc2ccccc12)NS(=O)(=O)c1cccc2cccnc12)B(O)O | -36.7% (active) | – | -57.6% (active) | 0.299% (active) | -64.7% (active) | -18.8% (active) | 14.6% | -44.6% (active) | – | -77.1% (active) |
| Cc1cccc2c(NCCN(C)C)c3cccc(C(=O)NCCN(C)C)c3nc12 | -34.6% (active) | – | 26.1% | 19.7% | -61% (active) | 10.2% | -3.11% (active) | 29.3% | – | 13.9% |
| CN1CC[C@@H](c2c(O)cc(O)c3c(=O)cc(-c4ccccc4Cl)oc23)[C@@H](O)C1 | -32.3% (active) | – | 16.4% | 47.6% | -37.1% (active) | 12.9% | 12.2% | 4.59% (active) | -26.7% (active) | 13.6% |
| CCCCCCN1C(=O)C2=C(c3ccc(Cl)cc3)Nc3c(c(C)nn3-c3ccccc3)C2c2ccccc21 (configuration not stated) | 81.2% | – | 100% | 95.9% | 100% | 118% | 97.8% | 84.5% | 90.5% | 92.7% |
| CC1CN(Cc2ccccc2)C(=O)NC1=O (configuration not stated) | – | 103 | 115% | 111% | 124% | 108% | 107% | 97.2% | 123% | 135% |
| O=C(CSSCC(=O)c1ccc(Cl)cc1)c1ccc(Cl)cc1 | 24.9% | – | 60.1% | 60% | 78.9% | – | -13% (active) | 74.8% | 85.8% | 78.4% |
| COc1ccc(N=C2C(=Nc3ccc(OC)cc3)N(c3ccc(N(C)C)cc3)C(=S)N2c2ccc(OC)cc2)cc1 | -12.4% (active) | – | 34.9% | 87.9% | 107% | 19.6% | 95.8% | 91.1% | – | – |
| C/C(=N\Nc1nc2ccccc2s1)c1ccncn1 | -26.4% (active) | – | 38.9% | 37.7% | -22.2% (active) | 73.5% | 22.9% | -0.411% (active) | -12.3% (active) | 21.2% |
| CC(=O)OCc1cc(-c2nc3ccccc3[nH]c2=O)nn1-c1ccc(Cl)cc1 | 89.1% | – | 99.6% | 100% | 93.2% | 100% | 90.9% | 92.7% | 96.1% | 116% |
| COc1cc(NC(=O)CSc2nc3ccccc3c(=O)n2CCc2ccccc2)cc(OC)c1OC | – | 30 | 65.9% | -37.5% (active) | 8.76% (active) | 36.6% | 36.5% | -1.62% (active) | 53.8% | -30.6% (active) |
| C=C(NC(=O)C(=C)NC(=O)c1csc(C2=NC3c4csc(n4)C4NC(=O)c5csc(n5)C(C(C)(O)C(C)O)NC(=O)C5CSC(=N5)/C(=C/C)NC(=O)C(C(C)O)NC(=O)c5csc(n5)C3(CC2)NC(=O)C(C)NC(=O)C(=C)NC(=O)C(=C)NC(=O)C(C(C)C)NC2C=Cc3c(C(C)O)cc(nc3C2O)C(=O)OC4C)n1)C(N)=O (configuration not stated) | -37.1% (active) | – | 52.6% | 61.9% | -18.1% (active) | 22% | 77.2% | -6.42% (active) | – | 13.4% |
